Test results: the supplement of paper PMC10646978
± gives the standard deviation.

Assays:
Conditions in all cases: modulator concentration 10 µM
[1] = test system: RAW-Dual (murine macrophage reporter line); assay: NF-kB reporter (SEAP) activity fold change vs agonist alone; higher = enhanced NF-kB activity
Method in brief: (§1)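 Overnight stimulation with a PRR agonist followed pre-incubation for 1 hour at 37 °C with compound at 10 μM final. This was done in RAW-Dual murine macrophage reporter cells seeded at 50 000 per well in 384-well plates. NF-κB (SEAP, QUANTI-Blue absorbance at 620 nm) and IRF (Lucia luciferase, QUANTI-Luc luminescence) were read from the supernatant. Each reporter's fold change relative to the mean agonist-only control on the same plate was averaged over replicate plates.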

[2] = test system: RAW-Dual (murine macrophage reporter line); assay: IRF reporter (Lucia luciferase) activity fold change vs agonist alone; higher = enhanced IRF activity
Method in brief: as §1

[3] = test system: RAW-Dual (murine macrophage reporter line); assay: viability score (confluency relative to resting cells, overnight) (fraction); higher = more viable, active = viable (0.7 or more)
Method in brief: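 RAW-Dual macrophages in 384-well plates were treated overnight with compound at 10 μM final. IncuCyte imaging recorded confluency, and IncuCyte software built two confluency masks across every imaged well. The viability score expresses confluency relative to resting cells and was judged against a cutoff, which a compound met only if both masks exceeded 70% of resting cells.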

[4] = agonist: CpG ODN 1826 0.5 ug/mL

Row | Structure (SMILES) | NF-kB reporter [1, 4] | NF-kB reporter ([1]; agonist: LPS 0.1 ug/mL) | NF-kB reporter ([1]; agonist: MPLA […]) | IRF reporter ([2]; agonist: 3'3'-cGAMP 10 ug/mL) | IRF reporter ([2]; agonist: LPS 0.1 ug/mL) | IRF reporter ([2]; agonist: MPLA […]) | viability score [3]
1 | CCC(=O)Nc1ccc(NC(=O)c2ccccc2OC)cc1 | 0.932 ± 0.086 | 1.04 ± 0.083 | 0.997 ± 0.064 | 1 ± 0.042 | 1.25 ± 0.087 | 0.969 ± 0.076 | 1.01 (active)
2 | CN1CCN(CCCN2c3ccccc3Sc3ccc(C(F)(F)F)cc32)CC1.Cl.Cl | 0.958 ± 0.043 | 1.03 ± 0.11 | 1.3 ± 0.11 | 0.788 ± 0.056 | 1.12 ± 0.22 | 1.22 ± 0.39 | 1.02 (active)
3 | COc1ccc(C2=CC(=Cc3cccc(OC)c3OC)C(=O)O2)c(OC)c1 | 1.21 ± 0.3 | 1.06 ± 0.1 | 1.07 ± 0.086 | 1.04 ± 0.028 | 1.27 ± 0.18 | 1.16 ± 0.14 | 1 (active)
4 | O=C(NN=Cc1ccc(O)c(O)c1)c1cc2ccccc2cc1O | 0.35 ± 0.03 | 0.729 ± 0.075 | 0.589 ± 0.038 | 0.229 ± 0.017 | 0.909 ± 0.072 | 0.794 ± 0.18 | 0.997 (active)
5 | O=C(NCC1CCCO1)c1[nH]nnc1-c1ccc(F)cc1 (configuration not stated) | 1.15 ± 0.16 | 0.996 ± 0.075 | 1.01 ± 0.05 | 0.999 ± 0.038 | 1.03 ± 0.048 | 1.1 ± 0.12 | 1 (active)
6 | COCCOC(=O)C1=C(C)NC(C)=C(C(=O)OCC=Cc2ccccc2)C1c1cccc([N+](=O)[O-])c1 (configuration not stated) | 0.586 ± 0.052 | 0.539 ± 0.074 | 1.07 ± 0.068 | 0.548 ± 0.035 | 1.06 ± 0.035 | 2.1 ± 0.43 | 0.989 (active)
7 | CN(CCO)c1ccc2nonc2c1[N+](=O)[O-] | 1.39 ± 0.085 | 1.18 ± 0.11 | 1.33 ± 0.087 | 0.886 ± 0.034 | 1.28 ± 0.086 | 0.996 ± 0.088 | 1 (active)
8 | CC(Oc1ccccc1)C(=O)NC1CC(C)(C)NC(C)(C)C1 (configuration not stated) | 0.76 ± 0.059 | 0.966 ± 0.085 | 1.06 ± 0.1 | 0.993 ± 0.045 | 1.26 ± 0.079 | 1.35 ± 0.14 | 1.02 (active)
9 | O=C(c1ccc(-c2nc3ccccc3s2)s1)N1CCOCC1 | 1.08 ± 0.11 | 1.02 ± 0.15 | 1.16 ± 0.17 | 0.879 ± 0.06 | 1.19 ± 0.25 | 1.21 ± 0.44 | 0.964 (active)
10 | COc1ccc(OC)c(C=NNC(=O)c2cc(C)oc2C)c1 | 0.912 ± 0.16 | 0.925 ± 0.098 | 0.877 ± 0.067 | 0.936 ± 0.044 | 1.26 ± 0.22 | 1.25 ± 0.2 | 0.566 (inactive)
11 | N[C@@H](Cc1cc(I)c(Oc2cc(I)c(O)c(I)c2)c(I)c1)C(=O)O | 0.496 ± 0.045 | 0.804 ± 0.069 | 0.908 ± 0.19 | 0.572 ± 0.044 | 1.15 ± 0.2 | 1.23 ± 0.31 | 1.03 (active)
12 | COC(=O)C1=C(C)NC2=C(C(=O)CC(C)(C)C2)C1c1ccc(OC)c(O)c1 (configuration not stated) | 1.02 ± 0.095 | 0.981 ± 0.055 | 1.01 ± 0.069 | 1.01 ± 0.077 | 1.13 ± 0.16 | 1.05 ± 0.065 | 1.01 (active)
13 | CCCCCCC1OCC2(CO)C(C)C=C(C)C1C2C (configuration not stated) | 0.532 ± 0.075 | 0.697 ± 0.082 | 0.716 ± 0.067 | 1.31 ± 0.075 | 1.05 ± 0.17 | 1.21 ± 0.24 | 0.898 (active)
14 | Fc1ccc(Nc2nc(NN=Cc3ccc(Cl)cc3)nc(N3CCCCC3)n2)cc1 | 1.02 ± 0.087 | 0.949 ± 0.13 | 1.01 ± 0.1 | 1 ± 0.032 | 1.14 ± 0.12 | 1.24 ± 0.2 | 1.05 (active)
15 | CCNC(=O)CCC/C=C\C[C@@H]1[C@@H](/C=C/C(O)CCc2ccccc2)[C@@H](O)C[C@@H]1O (some centres not stated) | 0.953 ± 0.059 | 0.965 ± 0.076 | 0.953 ± 0.041 | 0.994 ± 0.055 | 0.961 ± 0.061 | 0.95 ± 0.1 | 1.01 (active)
16 | N=C1NC(=O)C(=Cc2ccc(-c3cccc(Cl)c3)o2)S1 | 0.688 ± 0.091 | 0.695 ± 0.048 | 1.77 ± 0.11 | 1.39 ± 0.11 | 1.17 ± 0.14 | 2.82 ± 0.65 | 0.932 (active)
17 | O=C(c1ccc(OC(F)(F)F)cc1)N1CCC(Oc2cnccn2)CC1 | 1.05 ± 0.42 | 1.23 ± 0.061 | 1.04 ± 0.066 | 0.902 ± 0.03 | 1.19 ± 0.13 | 1.28 ± 0.13 | 0.996 (active)
18 | Cc1c(C)c2c(c(C)c1O)CCC(C)(CCCC(C)CCCC(C)CCCC(C)C)O2 (configuration not stated) | 1.02 ± 0.085 | 0.997 ± 0.052 | 1.06 ± 0.023 | 0.92 ± 0.057 | 0.965 ± 0.13 | 0.994 ± 0.1 | 0.987 (active)
19 | COC(=O)C1=CN(CC2CCCO2)C=C(C(=O)OC)C1c1ccccc1Br (configuration not stated) | 1.08 ± 0.23 | 0.956 ± 0.094 | 1.01 ± 0.11 | 0.956 ± 0.032 | 1.18 ± 0.21 | 1.05 ± 0.11 | 0.726 (active)
20 | CCCCS(=O)(=O)N[C@@H](Cc1ccc(OCCCCC2CCNCC2)cc1)C(=O)O.Cl.O | 1.2 ± 0.34 | 1.05 ± 0.057 | 0.987 ± 0.075 | 0.907 ± 0.035 | 1.14 ± 0.23 | 1.26 ± 0.12 | 0.99 (active)
21 | CCOc1ccc(S(=O)(=O)N2C3CCC2CC(S(=O)(=O)c2ccccc2)C3)cc1 (configuration not stated) | 0.976 ± 0.06 | 1.05 ± 0.098 | 0.968 ± 0.053 | 0.977 ± 0.044 | 1.25 ± 0.2 | 1.25 ± 0.29 | 0.978 (active)
22 | Cc1ccc(C23CC4CC(CC(CN)(C4)C2)C3)cc1.Cl | 0.827 ± 0.062 | 1.02 ± 0.063 | 1.95 ± 0.14 | 0.741 ± 0.031 | 1.27 ± 0.15 | 1.29 ± 0.13 | 0.46 (inactive)
23 | CC(C)(C)c1ccc(C(=O)CCCN2CCC(OC(c3ccccc3)c3ccccc3)CC2)cc1 | 0.99 ± 0.25 | 1.05 ± 0.081 | 1.02 ± 0.073 | 0.646 ± 0.024 | 1.18 ± 0.23 | 1.21 ± 0.13 | 1 (active)
24 | CC12CCC(=O)C=C1C=CC1C2CCC2(C)C1CCC21CCC(=O)O1 (configuration not stated) | 0.781 ± 0.19 | 0.958 ± 0.084 | 0.93 ± 0.059 | 0.963 ± 0.034 | 1.1 ± 0.21 | 1.06 ± 0.12 | 1.01 (active)
25 | O=C(CCCCC(=O)NN=Cc1cccc(O)c1)NN=Cc1cccc(O)c1 | 1.05 ± 0.093 | 1.08 ± 0.081 | 0.935 ± 0.12 | 0.955 ± 0.032 | 1.41 ± 0.15 | 1.16 ± 0.17 | 1 (active)
26 | COc1ccc(Nc2nc(N3CCCCC3)c3cnn(C)c3n2)cc1 | 0.753 ± 0.043 | 1.23 ± 0.096 | 1.08 ± 0.048 | 0.388 ± 0.02 | 0.967 ± 0.097 | 1.23 ± 0.12 | 0.969 (active)
